# According to the OligoGym collection:
# Molecular target: MRPS24
# Test: pooled miR-30 sensor sort-seq; sequence = guide strand
# Conditions: shRNA
# Also: reference of the scale not given here.
row,Sequence,sensor-assay potency score (higher = more potent)
1,TTGTGTGGAGACAACTGCCTCA,-0.151
2,TGTGCAGCGACAGCCAGCCTTT,-0.931
3,TACCCCACATGAACTTGCGAAG,-1.43
4,TAGGTCACCGGCTTGTCCCCCT,0.167
5,TAGGACAGCAAAGTTTCACTGT,0.628
6,TTTGTAAAAGTAGGACAGCAAA,-1.45
7,TAAAAGTAGGACAGCAAAGTTT,-1.12
8,TTCACTGTAGCCCACGAGGAAG,-1.08
9,TTGGAGGTGGAGTCGCACAGGA,-0.602
10,TACTTGTGTGGAGACAACTGCC,-0.594
11,AAGGAAAACATCCTCCACCGTT,-0.646
12,TAAAACCAGCTGGTCAGCCAGG,-1.47

# Molecular target: MRS2
# Test: as above
# Conditions: shRNA
row,Sequence,sensor-assay potency score (higher = more potent)
1,TTGATACACAGAGCTCTTCTAG,-0.709
2,TAGCAACTCTTCCTCATCCAAG,-1
3,TTTGTCACAGTAAATACTGGGG,0.152
4,TGAATCATCAATCAGCACCCTA,-0.284
5,TTAATATCTGTTTCTAACTCTG,0.197
6,TGTGATACTCATTACATGCTGA,0.129
7,TAATATCAGAAGACACTCTGGA,0.725
8,TACACAGAGCTCTTCTAGCAAC,-1.3
9,TAAACCGGTGCACTTCACCTGC,-0.316
10,TAATATCTGTTTCTAACTCTGA,-0.212
11,TTCCATGCTTCTATCTGCCAGA,-0.489

# Molecular target: MST4
# Test: as above
# Conditions: shRNA
row,Sequence,sensor-assay potency score (higher = more potent)
1,TAGTTTAATAGCTTCTTCCAAA,-1.19
2,TTCAACATTACCAAACACCTAT,-0.0444
3,TAAAATTGCCTCTTCTACCTAA,0.733
4,TAATATTTGACAATTACTCAGA,-0.142
5,TTTGTGAACAGTTCTTCTGGAT,0.425
6,TAAACTGTAATTGTGTTTCAGT,0.0353
7,TATTTTGTTACATATGAGCTGT,-0.0518
8,TTGCTTTAAATTTCTAACCATG,-1.11
9,TTTAATAGCAACGACTTGCTGG,0.885
10,TTATCATAGACAAACAACTCAG,-0.749
11,TATAGGACAATTTATTACCATG,-1.23
12,TATCATAGACAAACAACTCAGG,-0.251

# Molecular target: MTDH
# Test: as above
# Conditions: shRNA
row,Sequence,sensor-assay potency score (higher = more potent)
1,TAACTTGAACATTTAGATGAGA,-0.76
2,TTTTGCTTGGTATTTGACTTGG,-0.198
3,TTTATCATCATCTGAGACCTTT,-0.0741
4,TAGTTGAATCCAATGAACCAGA,-0.602
5,TTCTTCTGTTCCTCGCTCCGGA,-0.0167
